# Assay results: the supplement of paper PMC8728848
# About 410 targets per protein were measured; listed, in parts, are those with the strongest signals and a random draw of the rest.
# B1: PX9937I-bfa-538-26-538 (Bacteroides fragilis) (protein)
# chain: DKLDLSPIDYYGSGSYWKTEAQATAYIDGIHKHLRDAAWQHTITFGELRGGRFITGASSDGMGVSNGDIILQNFDETHTGVSKFGDLFGRITNLNLFIARVTDATYLSDEMKNFYLGEVYGLRAFYYFDLYRIYGGVPLRLTADVVEGVIDPNKLYMARSTPKEVMTQIKSDLNKSMEYFGNMNDFDPYKRGKKVYWSKAATECLMGEVYLWTSKVTTGDDVANPADLTIAKTHLESVLNNYNLKMLDDFSQVFNAKNKANDEIIFAIRFLEGEATNSNGTFTYNVGTGSTKNRYQANGEVFGDALDIQNTGNQTYEYNKAVYQNFDDADTRKEATFIASYNKDGKTGELSLYGTHVRKNIGYVNAQGARVYCGDYIFYRLPWVYLTLAEIANMEGDNAAVAKYINLVRKRAYGNAWDETLYAYPETADFTTNELAILHEKDKEFIQEGQRWWDLRRMTLTKGGTPLVFCKEGSLLGDAPILNKSTEAHKLLWPIEKTMLNKDPALEQTPGYK
# Assays:
# Assay in all cases: glycan array binding signal (z-score within array); higher = stronger binding
# Settings in all cases: glycan notation: IUPAC condensed, linker removed
# [1] = biological target: Fuc(a1-2)Gal(b1-3)GlcNAc(b1-2)Man(a1-3)[Fuc(a1-2)Gal(b1-3)GlcNAc(b1-2)Man(a1-6)]Man(b1-4)GlcNAc(b1-4)GlcNAc
# Summary of the method: (§1)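 The Consortium for Functional Glycomics database supplied 3228 glycan arrays, of which those lacking an available protein sequence were dropped. The binding signal, a within-array Z-score, was averaged across arrays of the same protein sequence and across linkers. Negative scores can be read as non-binding.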
# [2] = biological target: Fuc(a1-2)Gal(b1-4)GlcNAc(b1-2)Man(a1-3)[Fuc(a1-2)Gal(b1-4)GlcNAc(b1-2)Man(a1-6)]Man(b1-4)GlcNAc(b1-4)GlcNAc
# Summary of the method: as §1
# [3] = biological target: Fuc(a1-2)Gal(b1-4)GlcNAc(b1-2)Man(a1-3)[Fuc(a1-2)Gal(b1-4)GlcNAc(b1-2)Man(a1-6)]Man(b1-4)GlcNAc(b1-4)[Fuc(a1-6)]GlcNAc
# Summary of the method: as §1
# [4] = biological target: Fuc(a1-2)Gal(b1-4)GlcNAc(b1-2)[Fuc(a1-2)Gal(b1-4)GlcNAc(b1-4)]Man(a1-3)[Fuc(a1-2)Gal(b1-4)GlcNAc(b1-2)Man(a1-6)]Man(b1-4)GlcNAc(b1-4)GlcNAc
# Summary of the method: as §1
# [5] = biological target: Fuc(a1-2)Gal(b1-4)[Fuc(a1-3)]GlcNAc
# Summary of the method: as §1
# [6] = biological target: Fuc(a1-2)Gal6S(b1-4)Glc6S
# Summary of the method: as §1
# [7] = biological target: Fuc(a1-2)[Gal(a1-3)]Gal(b1-4)GlcNAc(b1-3)[Fuc(a1-2)[Gal(a1-3)]Gal(b1-4)GlcNAc(b1-6)]GalNAc
# Summary of the method: as §1
# [8] = biological target: Fuc(a1-2)[GalNAc(a1-3)]Gal(b1-4)GlcNAc(b1-3)GalNAc
# Summary of the method: as §1
# [9] = biological target: Fuc(a1-2)[GalNAc(a1-4)]Gal(b1-4)GlcNAc
# Summary of the method: as §1
# [10] = biological target: Fuc(a1-3)[Gal(b1-4)]GlcNAc(b1-2)Man(a1-3)[Fuc(a1-3)[Gal(b1-4)]GlcNAc(b1-2)Man(a1-6)]Man(b1-4)GlcNAc(b1-4)GlcNAc
# Summary of the method: as §1
# Gal(a1-3)Gal(b1-3)GlcNAc = biological target: Gal(a1-3)Gal(b1-3)GlcNAc
# Summary of the method: as §1
# [11] = biological target: Gal(a1-3)Gal(b1-3)GlcNAc(b1-2)Man(a1-3)[Gal(a1-3)Gal(b1-3)GlcNAc(b1-2)Man(a1-6)]Man(b1-4)GlcNAc(b1-4)GlcNAc
# Summary of the method: as §1
# [12] = biological target: Gal(a1-3)Gal(b1-3)GlcNAc(b1-6)GalNAc
# Summary of the method: as §1
# [13] = biological target: Gal(a1-3)Gal(b1-3)[Fuc(a1-4)]GlcNAc(b1-2)Man(a1-3)[Gal(a1-3)Gal(b1-3)[Fuc(a1-4)]GlcNAc(b1-2)Man(a1-6)]Man(b1-4)GlcNAc(b1-4)GlcNAc
# Summary of the method: as §1
# Gal(a1-3)Gal(b1-4)GlcNAc = biological target: Gal(a1-3)Gal(b1-4)GlcNAc
# Summary of the method: as §1
# [14] = biological target: Gal(a1-3)Gal(b1-4)GlcNAc(b1-3)GalNAc
# Summary of the method: as §1
# [15] = biological target: Gal(a1-4)Gal(b1-3)GlcNAc(b1-2)Man(a1-3)[Gal(a1-4)Gal(b1-3)GlcNAc(b1-2)Man(a1-6)]Man(b1-4)GlcNAc(b1-4)GlcNAc
# Summary of the method: as §1
# [16] = biological target: Gal(b1-3)GalNAc(a1-3)[Fuc(a1-2)]Gal(b1-4)GlcNAc
# Summary of the method: as §1
# [17] = biological target: Gal(b1-3)GalNAc(b1-4)[Neu5Ac(a2-3)]Gal(b1-4)Glc
# Summary of the method: as §1
# [18] = biological target: Gal(b1-3)GlcNAc(b1-3)Gal(b1-4)GlcNAc(b1-3)Gal(b1-4)GlcNAc(b1-2)[Gal(b1-3)GlcNAc(b1-3)Gal(b1-4)GlcNAc(b1-3)Gal(b1-4)GlcNAc(b1-6)]Man(a1-6)[Gal(b1-3)GlcNAc(b1-3)Gal(b1-4)GlcNAc(b1-3)Gal(b1-4)GlcNAc(b1-2)Man(a1-3)]Man(b1-4)GlcNAc(b1-4)[Fuc(a1-6)]GlcNAc
# Summary of the method: as §1
# [19] = biological target: Gal(b1-3)[Fuc(a1-4)]GlcNAc(b1-6)GalNAc
# Summary of the method: as §1
# [20] = biological target: Gal(b1-3)[Neu5Ac(b2-6)]GalNAc
# Summary of the method: as §1
# [21] = biological target: Gal(b1-4)GlcNAc(b1-2)Man(a1-3)[Gal(b1-4)GlcNAc(b1-2)Man(a1-6)][Gal(b1-4)GlcNAc(b1-4)]Man(b1-4)GlcNAc(b1-4)[Fuc(a1-6)]GlcNAc
# Summary of the method: as §1
# [22] = biological target: Gal(b1-4)GlcNAc(b1-3)Gal(b1-4)Glc
# Summary of the method: as §1
# [23] = biological target: Gal(b1-4)GlcNAc(b1-3)Gal(b1-4)GlcNAc(b1-3)Gal(b1-4)GlcNAc(b1-2)Man(a1-3)[Gal(b1-4)GlcNAc(b1-3)Gal(b1-4)GlcNAc(b1-3)Gal(b1-4)GlcNAc(b1-2)Man(a1-6)]Man(b1-4)GlcNAc(b1-4)GlcNAc
# Summary of the method: as §1
binder,measurement,setting,value
B1,glycan array binding signal (z-score),[1],5.41
same,glycan array binding signal (z-score),[2],3.93
same,glycan array binding signal (z-score),[3],1.57
same,glycan array binding signal (z-score),[4],1.02
same,glycan array binding signal (z-score),[5],-0.821
same,glycan array binding signal (z-score),[6],2.55
same,glycan array binding signal (z-score),[7],-0.413
same,glycan array binding signal (z-score),[8],-0.541
same,glycan array binding signal (z-score),[9],1.66
same,glycan array binding signal (z-score),[10],3.92
same,glycan array binding signal (z-score),Gal(a1-3)Gal(b1-3)GlcNAc,0.142
same,glycan array binding signal (z-score),[11],0.317
same,glycan array binding signal (z-score),[12],0.142
same,glycan array binding signal (z-score),[13],3.11
same,glycan array binding signal (z-score),Gal(a1-3)Gal(b1-4)GlcNAc,-0.994
same,glycan array binding signal (z-score),[14],-1.27
same,glycan array binding signal (z-score),[15],4.73
same,glycan array binding signal (z-score),[16],-0.45
same,glycan array binding signal (z-score),[17],-0.928
same,glycan array binding signal (z-score),[18],2.69
same,glycan array binding signal (z-score),[19],2.39
same,glycan array binding signal (z-score),[20],-0.133
same,glycan array binding signal (z-score),[21],1.11
same,glycan array binding signal (z-score),[22],0.127
same,glycan array binding signal (z-score),[23],6.36
